Measured values: the supplement of paper PMC6555819

Assays:
Test in all cases: PBM binding z-score (relative to random genomic background probes); higher = stronger binding; sequences stand for … in GC…GCGATTGACAGCGTAGAATGAAGG
[1] = test system: PPARg:RXRa DBDmut IVT, anti-RXR (DBD mutation: RXRa K156A/R161A, NR concentration 270 nM, RXRa partner concentration 90 nM)
In short: (§1)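 Random background probes are the reference for binding z-scores. These scores derive from regression-normalized fluorescence on custom Agilent 4×180K protein-binding microarrays incubated 1 h with ligand-free nuclear receptor dimers. Binding was detected with antibodies against each partner (one per run).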

[2] = test system: PPARg:RXRa IVT, anti-PPARg (NR concentration 270 nM, RXRa partner concentration 90 nM)
In short: as §1

[3] = test system: PPARg DBDmut:RXRa IVT, anti-PPARg (DBD mutation: PPARg1 K132A/R137A, NR concentration 270 nM, RXRa partner concentration 90 nM)
In short: as §1

[4] = test system: PPARg DBDmut IVT, anti-PPARg (DBD mutation: PPARg1 K132A/R137A, NR concentration 270 nM)
In short: as §1

[5] = test system: PPARg homodimer (NR concentration 180 nM)
In short: as §1

[6] = test system: PXR:RXRa (NR concentration 270 nM, RXRa partner concentration 90 nM)
In short: as §1

[7] = test system: PXR homodimer (NR concentration 270 nM)
In short: as §1

[8] = test system: RARa:RXR (NR concentration 270 nM, RXRa partner concentration 90 nM)
In short: as §1

[9] = test system: RARa homodimer (NR concentration 270 nM)
In short: as §1

[10] = test system: RARb:RXRa (NR concentration 270 nM, RXRa partner concentration 90 nM)
In short: as §1

[11] = test system: RARb homodimer (NR concentration 270 nM)
In short: as §1

[12] = test system: RARg:RXRa (NR concentration 270 nM, RXRa partner concentration 90 nM)
In short: as §1

[13] = test system: RARg homodimer (NR concentration 270 nM)
In short: as §1

[14] = test system: RXRa DBDmut IVT, anti-RXR (DBD mutation: RXRa K156A/R161A, NR concentration 90 nM)
In short: as §1

[15] = test system: RXRa homodimer (NR concentration 180 nM)
In short: as §1

[16] = test system: THRa:RXRa (NR concentration 90 nM, RXRa partner concentration 90 nM)
In short: as §1

[17] = test system: THRa homodimer (NR concentration 90 nM)
In short: as §1

[18] = test system: VDR homodimer (NR concentration 270 nM)
In short: as §1

Sequence	PBM binding z-score [1]	PBM binding z-score [2]	PBM binding z-score [3]	PBM binding z-score [4]	PBM binding z-score [5]	PBM binding z-score [6]	PBM binding z-score [7]	PBM binding z-score [8]	PBM binding z-score [9]	PBM binding z-score [10]	PBM binding z-score [11]	PBM binding z-score [12]	PBM binding z-score [13]	PBM binding z-score [14]	PBM binding z-score [15]	PBM binding z-score [16]	PBM binding z-score [17]	PBM binding z-score [18]
ACTATTAGTTGAGACGAGGGGAACCGATAGGTTG	0.452	0.325	0.853	0.931	-0.148	-0.0512	0.29	-0.00202	0.237	0.18	-0.242	0.21	0.42	0.612	0.177	1.13	-0.473	0.00117
CGAACTAGGTCAGTACAGGACAGTGAAGGATGAT	7.48	7.01	0.814	0.573	1.07	0.911	-0.456	0.671	0.153	3.04	2.51	2.64	3.79	0.399	1.3	3.38	0.28	0.105
TCTTGAAGATCAACAGGAGGTTAAGAAAGATCGA	1.18	0.0291	0.0497	0.387	0.165	0.962	-0.127	1.25	0.0716	0.816	0.572	1.45	0.367	0.56	1.25	0.975	-0.383	-0.404
TCAGACAGGTGAAGGTCACTCAGGTACGCAGTCG	3.07	2.84	0.351	0.266	2.38	4.02	0.556	3.78	0.971	4.01	4.11	3.63	4.11	1.7	3.51	3.79	1.43	2.39
ATCGAAAGGTCGAGGTGAGGATAGAGAAAGGGAA	0.551	2.41	1.29	0.836	1.63	2.46	0.644	3.16	0.718	4.06	3.07	4.35	4.28	0.642	4.31	3.87	1.64	0.466
GCTTACGGGTCAAAGGTTATAGCCTGAATAGAAT	4.87	6.32	0.778	1.43	7.84	6.26	0.103	8.66	-0.0748	4.65	3.15	6.87	4.5	2.7	9.3	4.01	-0.0478	1.65
TAGCCTACGTCATTCAGGGGCCAGTATAGAAAGC	-0.459	-0.0447	0.682	0.371	0.00959	-0.22	-0.62	-0.258	-0.456	0.27	0.534	0.54	0.097	-0.122	0.286	0.215	-0.39	-0.343
ACTTACGGGTAAACGAGGTTATAGCACGCGTATA	0.828	1.16	-0.07	0.0677	0.611	1.65	0.138	2.32	0.806	0.846	1.12	0.939	0.812	0.819	1.57	3.64	0.765	1.45
CGAACGAGAGCATGAGTTGATAGCAAATGCCGAT	-0.221	-0.445	0.0684	-0.174	-0.221	-0.273	-0.148	-0.442	-0.33	-0.53	-0.657	-0.0472	0.132	0.193	-0.065	-0.724	-1.07	0.244
ATATGTGGGTTACATCCGGGTCATTCAGGCTATG	6.84	6.81	2.1	2.31	2.37	3.72	2.92	3.51	1.06	2.01	2.79	3.53	1.94	1.08	3.17	3.75	3.01	3.65
CCTACTGCGCCATCAGGTCATTGATATCAACGTT	0.542	1.25	-0.701	0.364	1.76	1.98	0.943	2.03	0.602	1.76	2.85	1.59	1.53	1.5	1.3	3.49	3.56	2.17
CGTCCAAGGTCAATGCTAGGTCAGTAAAAGCATT	3.36	4.08	0.0708	-0.363	5.6	4.82	1.32	6.12	1.53	5.32	4.89	7.54	6.94	3.31	5.24	4.28	2.63	2.92
AGAACGAGGGCAATGAGTTGATTGCACGGGTGGC	3.14	2.43	0.337	-0.0138	-0.0601	1.65	6.35	0.166	-0.231	1.89	0.636	0.81	1.23	1.88	0.475	0.794	-0.344	3
TTACCAACGTGAAGGTCGTTGATCCCTCTGTAGA	0.422	-0.0578	-0.0855	-0.0405	0.497	1.42	0.561	1.13	-0.198	0.811	1.24	0.301	0.15	0.665	1.17	1.04	0.438	1.3
ACTAGCAGGCCAAGTTTGGGTCAGTCAAACAAAG	0.456	0.754	-0.643	-0.95	-0.103	0.0962	-0.463	0.649	-0.408	1.21	1.85	1.65	0.925	-0.416	0.0586	1.62	0.427	-0.265
ACAGACAGGTGCGTGAAGGTAACTCAGCTGGACG	-0.935	-0.58	0.0563	-0.077	-0.238	-0.583	-0.495	-0.585	-0.862	-0.307	-0.567	-0.319	-0.0259	-0.249	-0.0792	-0.227	-0.945	-0.569
